In PubChem BioAssay AID686978 (National Center for Advancing Translational Sciences (NCATS), 2013):
“And” between values parts separate entries of the source, which are not always exact repeats. Equal values may be shown once. Hit rate of the full screen: of about 420,000 compounds, about 64,000 (15%) were called active. About 27% were inconclusive and are not listed. A selection follows. Values without a mark were called inactive. Calls follow the shape of the dose curve; as a rule, active = well fitted inhibition curve with a large enough effect; inconclusive = small, poorly fitted or top-dose-only effect; inactive = flat fitted curve, though single readings scatter.

Assay: qHTS for Inhibitors of human tyrosyl-DNA phosphodiesterase 1 (TDP1): qHTS in cells in absence of CPT; also: nearly all actives have a fitted effect of over 55% in size
Conditions: DT40 Tdp1-/- hTDP1 cells, no CPT, ATP luminescence, 48 h; activity change, negative = growth inhibition: at 46.2 µM (top of the series)
How it was run: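 A cellular qHTS used chicken DT40 cells lacking endogenous Tdp1 but carrying stably transfected human TDP1. Compounds were applied without camptothecin, and cell growth kinetics were judged by ATP-dependent luminescence after ≥48 hr.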
% is scaled to controls: 0 for no effect and ±100 for the full control effect; potency is read from the fitted curve at half-maximal effect.

Compared with `Cc1ccc(S(=O)(=O)N(NC2=NS(=O)(=O)c3ccccc32)C(=O)c2ccccc2)cc1`, `Cc1ccccc1C(=O)NCCN=C1NS(=O)(=O)c2ccccc21` is higher in “activity change, negative = growth inhibition” value: -14.8% for the first, 17.6% for the second.

Compared with `Cc1cc(C)c(C)c(S(=O)(=O)N[C@@H](C)C(=O)OC(C)C(=O)NC(N)=O)c1C` (stereo not given in full), `Cc1ccc(S(=O)(=O)c2ccc(Cl)cc2)cc1S(=O)(=O)NC(C(=O)O)C(C)C` (stereo not given) is lower in “activity change, negative = growth inhibition” value: 4.64% for the first, -8.65% for the second.

First: COc1ccccc1C(=O)COC(=O)CSCC(=O)Nc1cc(C)on1
Second: Cc1cc(NC(=O)CCC2COc3ccccc3O2)no1 (stereo not given)
The “activity change, negative = growth inhibition” value of the first is higher: 1.01% for the first, -10.2% for the second.

Going from `COC(=O)N1CN(C(=O)OC)CN(C(=O)OC)C1` to `CCOC(=O)N1CCN(C(=O)c2n[nH]c(=O)c3ccccc23)CC1`, the “activity change, negative = growth inhibition” value falls from -2.09% to -14%.

First: CN(C(=O)CC1C(=O)NCCN1Cc1ccc(F)cc1Cl)C1CCCCC1 (stereo not given)
Second: COc1ccc(OC)c(CN2C(=O)CCC2(C)C(=O)NC2CCCCCC2)c1 (stereo not given)
The “activity change, negative = growth inhibition” value of the first is lower: 0.124% for the first, 3.78% for the second.

Compared with `COc1cc(NC(=O)c2nn(-c3ccc(C)cc3)c(=O)c3c2c2ccccc2n3C)cc(OC)c1OC`, `COc1cccc(-n2ccn(CC(=O)NCc3ccc(C)cc3)c(=O)c2=O)c1` is lower in “activity change, negative = growth inhibition” value: -7.67% for the first, -24% for the second.

Compared with `CCCN(CCC)CCNC(=O)Cn1cnc2sc(C)c(S(=O)(=O)N3CCC(C)CC3)c2c1=O`, `CCCCc1nnc(NC(=O)CSc2nc(C)cc(=O)[nH]2)s1` is lower in “activity change, negative = growth inhibition” value: 7.29% for the first, -10.6% for the second.

First: O=C(CC[C@H]1O[C@@H](n2ccc(=O)[nH]c2=O)[C@H](O)[C@@H]1O)N[C@H](Cc1ccccc1)C(=O)NCc1ccco1
Second: Cc1ccccc1C(=O)NNC(=O)CN1C(=O)c2ccccc2C1=O
The “activity change, negative = growth inhibition” value of the first is higher: 24.1% for the first, 16.1% for the second.

Going from `O=C(NN=CC=Cc1ccccc1)C(O)C(O)C(=O)NN=CC=Cc1ccccc1` (stereo not given) to `Cn1c(CC(=O)Nc2ccccc2)nnc1SCC(=O)c1ccccc1`, the “activity change, negative = growth inhibition” value falls from 2.13% to 1.42%.

Compared with `CC(C)(C)c1ccc(C(=O)NCc2ccco2)cc1`, `CC(C)(C)NC(=O)NCc1ccco1` is higher in “activity change, negative = growth inhibition” value: -25.6% for the first, -7.35% for the second.

Compared with `Clc1ccc(-c2nnc(SCc3nc4ccccc4s3)o2)cc1`, `Clc1ccc(Cc2nnc(-c3cccs3)o2)cc1` is lower in “activity change, negative = growth inhibition” value: 1.63% for the first, -21.9% for the second.

Compared with `CCCn1c(N)c(C(=O)CSc2nnc3n2CCCCC3)c(=O)[nH]c1=O`, `CCOC(=O)C1CCCN(C(=O)Cn2ncc3c(=O)oc4ccc(C)cc4c32)C1` (stereo not given) is lower in “activity change, negative = growth inhibition” value: 6.82% for the first, 1.04% for the second.

Compared with `CN(CC(=O)NCCc1ccc(S(N)(=O)=O)cc1)CC(=O)Nc1ccc(F)c(F)c1F`, `Cc1ccc(S(=O)(=O)NCCC(=O)NNC(=O)C2COc3ccccc3O2)cc1` (stereo not given) is lower in “activity change, negative = growth inhibition” value: -17.4% for the first, -20.6% for the second.

First: CCOc1ccccc1NC(=O)CN1CCN(S(=O)(=O)c2ccc(Br)cc2)CC1
Second: COc1ccc(Cn2c(=O)c3oc4ccccc4c3n(CC(=O)Nc3ccc(F)cc3F)c2=O)cc1
The “activity change, negative = growth inhibition” value of the first is lower: -17.6% for the first, -15.4% for the second.

Going from `COc1ccc(Sc2nc(-c3ccccc3)ncc2OC)cc1` to `Cn1c(SCC(=O)c2ccccc2)ncc(C(=O)Nc2ccc(F)cc2)c1=O`, the “activity change, negative = growth inhibition” value falls from -5.11% to -26.2%.

Going from `CCCCNC(=O)c1onc(CSc2cccc(OC)c2)c1C(=O)O` to `Cc1cc(NC(=O)CSc2ncc(C(=O)Nc3ccc(Cl)cc3)c(=O)n2C)no1`, the “activity change, negative = growth inhibition” value rises from -11% to -3.88%.

First: O=c1o[nH]c(-c2ccccc2)c1N=Nc1c(F)cccc1Cl
Second: Cc1ccccc1OCC(=O)Nc1c(C(=O)Nc2ccccc2F)oc2ccccc12
The “activity change, negative = growth inhibition” value of the first is higher: -4.15% for the first, -18.9% for the second.

Going from `Cc1ccc2oc(=O)c3cnn(CC(=O)N4CCCCCC4)c3c2c1` to `COCc1c(C(=O)NC2CCCCC2)cnn1-c1nccc(-c2ccccc2OC)n1`, the “activity change, negative = growth inhibition” value rises from -15.1% to -2.16%.

First: CCOc1ccc(CN(C)C(=O)c2ccc(=O)[nH]c2)cc1
Second: CN(C)c1ccc(-n2cccc2/C=N/n2cnnc2)cc1
The “activity change, negative = growth inhibition” value of the first is lower: -19.3% for the first, -5.16% for the second.

First: Cc1noc(C)c1-c1nc(CSc2ccc(Cl)cc2)no1
Second: Cc1cc(C(=O)NCC2Cc3cccc(-c4cncnc4)c3O2)c(C)o1 (stereo not given)
The “activity change, negative = growth inhibition” value of the first is lower: -21.8% for the first, 0.211% for the second.

Going from `CCCC(=O)n1nc(-c2ccccc2)nc1N` to `CCn1ccnc1C[C@@H]1COc2ccccc2O1`, the “activity change, negative = growth inhibition” value falls from -4.29% to -21.8%.

First: CCOC(=O)c1sc(=NC(=O)/C=C/c2cccs2)n(C)c1C
Second: COC(=O)C1=C(C)N(C)C(=S)NC1c1cc(OC)ccc1OC (stereo not given)
The “activity change, negative = growth inhibition” value of the first is lower: -22.9% for the first, -6.15% for the second.

Compared with `Cc1cc(C(=O)NNC(=O)CCC2CCCCC2)c(C)o1`, `O=C(CN1C(=O)C2C3C=CC(C3)C2C1=O)NCC1COc2ccccc2O1` (stereo not given) is lower in “activity change, negative = growth inhibition” value: 4.76% for the first, 2.38% for the second.

Going from `CC(=O)N[C@H]1[C@H]([C@H](O)[C@H](O)CO)OC(C(=O)O)=C[C@@H]1O` to `OCC[C@H]1C[C@@H](O)[C@H](O)[C@@]2(OCCc3ccccc32)O1`, the “activity change, negative = growth inhibition” value falls from 7.34% to -12.8%.

Compared with `C=CCN1C(=NC(=O)COc2ccccc2)SC2CS(=O)(=O)CC21` (stereo not given), `CC(C)=CCN1CCN(CCCc2ccccc2)CC1CCO` (stereo not given) is higher in “activity change, negative = growth inhibition” value: -0.72% for the first, 2.17% for the second.

With `Nc1ccc2nc3c(=O)[nH]c(=S)[nH]c3nc2c1` the “activity change, negative = growth inhibition” value was -13.9%.

For `CCOC(=O)N1CCN(C(=O)c2nn(-c3ccc(C)cc3)c(=O)c3c2c2ccccc2n3C)CC1`, the Potency was 18.4 µM (active).
With `CC(C)(C)c1ccc(NC(=O)NCc2ccco2)cc1` the Potency was 14.6 µM (active).
For `Oc1c(Cl)cc(Cl)c(Cl)c1Cc1c(O)c(Cl)cc(Cl)c1Cl`, the Potency was 4.22 µM (active) and 23.1 µM (active) and 2.59 µM (active).
In the case of `CCCCNc1c(-c2cccc(Sc3ccc(OC)cc3)c2)nc2ccccn12`, the Potency is reported as 20.6 µM (active).
In the case of `CCOC(=O)C1CCCN(C(=O)Cn2ncc3c(C)n(Cc4ccc(F)cc4)c(C)c3c2=O)C1` (stereo not given), the Potency is reported as 16.4 µM (active).
For `Clc1ccc2nc(-c3ccccc3)nc(C(Cl)Cl)c2c1`, the Potency was 0.366 µM (active).
In the case of `CCc1nn(-c2cc(Oc3cccc4ccccc34)nc(-c3ccccc3)n2)c(N)c1C#N`, the Potency is reported as 16.4 µM (active).
With `COc1ccc(C(=O)NC2CCCc3c2cnn3-c2cccc(C)c2C)c(OC)n1` (stereo not given) the Potency was 8.2 µM (active).
For `COc1ccc(OC)c(C(=O)NC2CCCc3c2cnn3-c2cc(C)cc(C)c2)c1` (stereo not given), the Potency was 16.4 µM (active).
In the case of `Cc1cc(C(=O)NC2CCCc3c2cnn3-c2cccc(C)c2C)c(C)o1` (stereo not given), the Potency is reported as 8.2 µM (active).
For `Cc1ccc(NC(=O)c2cnc(SCC(=O)NCC3CCCO3)n(C)c2=O)cc1` (stereo not given), the Potency was 14.6 µM (active).
In the case of `CC(C)=CCN1CCC2(CCc3ccccc32)CC1`, the Potency is reported as 20.6 µM (active).
In the case of `Cc1cc(C(=O)CCl)c(C)n1CC1COc2ccccc2O1` (stereo not given), the Potency is reported as 2.59 µM (active).
In the case of `O=C1C(=O)N(CC2COc3ccccc3O2)c2ccccc21` (stereo not given), the Potency is reported as 1.46 µM (active).
